# Source: the supplement of paper PMC6555819
# What was measured:
# Test in all cases: PBM binding z-score (relative to random genomic background probes); higher = stronger binding; sequences stand for … in GC…GCGATTGACAGCGTAGAATGAAGG
# [1] = system: RARb homodimer (NR concentration 270 nM)
# Outline: (§1)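 Each nuclear receptor dimer, without ligand, was incubated for 1 h on custom Agilent 4×180K protein-binding microarrays. Binding was detected with antibodies against each partner (one per run), and scanned fluorescence was regression-normalized. The binding z-scores are referenced to random human genomic background probes.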
# [2] = system: RARg:RXRa (NR concentration 270 nM, RXRa partner concentration 90 nM)
# Outline: as §1
# [3] = system: RARg homodimer (NR concentration 270 nM)
# Outline: as §1
# [4] = system: RXRa DBDmut IVT, anti-RXR (DBD mutation: RXRa K156A/R161A, NR concentration 90 nM)
# Outline: as §1
# [5] = system: RXRa homodimer (NR concentration 180 nM)
# Outline: as §1
# [6] = system: THRa:RXRa (NR concentration 90 nM, RXRa partner concentration 90 nM)
# Outline: as §1
# [7] = system: THRa homodimer (NR concentration 90 nM)
# Outline: as §1
# [8] = system: VDR homodimer (NR concentration 270 nM)
# Outline: as §1
sequence,measurement,setting,value
CCTCCGAGGACAACAGGAGGTCAGAGCTGCCAGA,PBM binding z-score,[1],3.75
same,PBM binding z-score,[2],3.41
same,PBM binding z-score,[3],3.21
same,PBM binding z-score,[4],0.726
same,PBM binding z-score,[5],2.02
same,PBM binding z-score,[6],3.58
same,PBM binding z-score,[7],2.36
same,PBM binding z-score,[8],1.61
AGATCGAGGGCACGCTGAGTTGATAGCAGAGTAG,PBM binding z-score,[1],0.796
same,PBM binding z-score,[2],1.71
same,PBM binding z-score,[3],1.86
same,PBM binding z-score,[4],1.57
same,PBM binding z-score,[5],0.933
same,PBM binding z-score,[6],1.63
same,PBM binding z-score,[7],-0.107
same,PBM binding z-score,[8],1.65
CCAGACAGGTGAGAAGGTTACTCAGCCTCGATTA,PBM binding z-score,[1],1.63
same,PBM binding z-score,[2],1.67
same,PBM binding z-score,[3],1.13
same,PBM binding z-score,[4],0.518
same,PBM binding z-score,[5],1
same,PBM binding z-score,[6],0.657
same,PBM binding z-score,[7],0.115
same,PBM binding z-score,[8],0.152
AGTCAAAATTCATCTAGGTAACGTAAGATATGCT,PBM binding z-score,[1],-0.349
same,PBM binding z-score,[2],0.038
same,PBM binding z-score,[3],0.342
same,PBM binding z-score,[4],0.0782
same,PBM binding z-score,[5],-0.00435
same,PBM binding z-score,[6],0.538
same,PBM binding z-score,[7],0.0978
same,PBM binding z-score,[8],-0.296
CCGAGTAGGTTATGGGGCATTTAGGCAACGGTGA,PBM binding z-score,[1],0.777
same,PBM binding z-score,[2],0.488
same,PBM binding z-score,[3],0.435
same,PBM binding z-score,[4],0.127
same,PBM binding z-score,[5],0.632
same,PBM binding z-score,[6],0.429
same,PBM binding z-score,[7],0.289
same,PBM binding z-score,[8],-0.135
CCTGATAGGTCATGGTCAGCTAATCTACAGTATG,PBM binding z-score,[1],3.69
same,PBM binding z-score,[2],5.08
same,PBM binding z-score,[3],5.2
same,PBM binding z-score,[4],1.57
same,PBM binding z-score,[5],5.33
same,PBM binding z-score,[6],2.46
same,PBM binding z-score,[7],0.212
same,PBM binding z-score,[8],0.195
CCGAATGGGGCATAAGGTTACCATAAGCCAGCCC,PBM binding z-score,[1],1.7
same,PBM binding z-score,[2],1.67
same,PBM binding z-score,[3],1.03
same,PBM binding z-score,[4],-0.221
same,PBM binding z-score,[5],1.49
same,PBM binding z-score,[6],2.1
same,PBM binding z-score,[7],1.45
same,PBM binding z-score,[8],-0.245
CAAACTAGGTCACGAAAGGTCAGAGTCGAATGAC,PBM binding z-score,[1],5.65
same,PBM binding z-score,[2],7.33
same,PBM binding z-score,[3],7.81
same,PBM binding z-score,[4],2.37
same,PBM binding z-score,[5],7.38
same,PBM binding z-score,[6],4.84
same,PBM binding z-score,[7],2.26
same,PBM binding z-score,[8],2.55
CGTCCAAGGTCAATGCTAGGTCAGTTAAAGCATT,PBM binding z-score,[1],5.03
same,PBM binding z-score,[2],7.56
same,PBM binding z-score,[3],6.8
same,PBM binding z-score,[4],3.49
same,PBM binding z-score,[5],5.03
same,PBM binding z-score,[6],4.67
same,PBM binding z-score,[7],2.9
same,PBM binding z-score,[8],3.2
CCTAGGAGGACAGAAGGTCAGAGCTGTCCGCTTT,PBM binding z-score,[1],3.34
same,PBM binding z-score,[2],3.28
same,PBM binding z-score,[3],2.78
same,PBM binding z-score,[4],0.179
same,PBM binding z-score,[5],1.84
same,PBM binding z-score,[6],2.25
same,PBM binding z-score,[7],-0.21
same,PBM binding z-score,[8],-0.00238
ATCTCTAGGTAATAAGTTCAGTGAAAGAGAGGAC,PBM binding z-score,[1],2.13
same,PBM binding z-score,[2],1.53
same,PBM binding z-score,[3],1.59
same,PBM binding z-score,[4],1.23
same,PBM binding z-score,[5],0.755
same,PBM binding z-score,[6],1.64
same,PBM binding z-score,[7],1.31
same,PBM binding z-score,[8],2.41
ATCTCTAGGTACAAGTTCAGTGAATCCCGAGGAT,PBM binding z-score,[1],1.52
same,PBM binding z-score,[2],0.997
same,PBM binding z-score,[3],1.14
same,PBM binding z-score,[4],1.93
same,PBM binding z-score,[5],0.729
same,PBM binding z-score,[6],0.819
same,PBM binding z-score,[7],0.457
same,PBM binding z-score,[8],2.83
AGAATGAGGATATACGTAGATCAGGGAAGAAAGT,PBM binding z-score,[1],-0.46
same,PBM binding z-score,[2],0.0404
same,PBM binding z-score,[3],0.424
same,PBM binding z-score,[4],-0.474
same,PBM binding z-score,[5],-0.0531
same,PBM binding z-score,[6],0.415
same,PBM binding z-score,[7],-0.039
same,PBM binding z-score,[8],-0.0995
ATCTCTAGGTAATGTTCAGTGAAAGATCGATAGA,PBM binding z-score,[1],-0.207
same,PBM binding z-score,[2],0.262
same,PBM binding z-score,[3],0.561
same,PBM binding z-score,[4],0.333
same,PBM binding z-score,[5],0.234
same,PBM binding z-score,[6],0.493
same,PBM binding z-score,[7],0.382
same,PBM binding z-score,[8],0.364
TCTTGGAGGACACGAAAGGTCAGAGCTCGACATC,PBM binding z-score,[1],4.63
same,PBM binding z-score,[2],5.1
same,PBM binding z-score,[3],5.47
same,PBM binding z-score,[4],1.26
same,PBM binding z-score,[5],4.25
same,PBM binding z-score,[6],3.89
same,PBM binding z-score,[7],1.31
same,PBM binding z-score,[8],1.48
TATACAGGGTCCAAGGCCAGAGTACGAATGTCGA,PBM binding z-score,[1],1.18
same,PBM binding z-score,[2],0.986
same,PBM binding z-score,[3],1.15
same,PBM binding z-score,[4],1.17
same,PBM binding z-score,[5],0.823
same,PBM binding z-score,[6],0.402
same,PBM binding z-score,[7],0.398
same,PBM binding z-score,[8],2.03
TCTGCTAGGTCAACGATGGTGAGCTAATCTGCTA,PBM binding z-score,[1],2.8
same,PBM binding z-score,[2],3.82
same,PBM binding z-score,[3],4.93
same,PBM binding z-score,[4],0.81
same,PBM binding z-score,[5],1.99
same,PBM binding z-score,[6],2.68
same,PBM binding z-score,[7],0.17
same,PBM binding z-score,[8],-0.792
CCTTACGGGTCACTCCAGGTTAGAGCATCGGAGT,PBM binding z-score,[1],3.08
same,PBM binding z-score,[2],4.43
same,PBM binding z-score,[3],4.37
same,PBM binding z-score,[4],1.55
same,PBM binding z-score,[5],4.07
same,PBM binding z-score,[6],4.81
same,PBM binding z-score,[7],0.277
same,PBM binding z-score,[8],1.18
TCGAGTAAGTTACCAATGGGGCATTCAGCTTTCT,PBM binding z-score,[1],-0.474
same,PBM binding z-score,[2],-0.261
same,PBM binding z-score,[3],-0.771
same,PBM binding z-score,[4],0.494
same,PBM binding z-score,[5],-0.0395
same,PBM binding z-score,[6],-0.445
same,PBM binding z-score,[7],-0.524
same,PBM binding z-score,[8],-0.319
GCAGAAAGGTGAAACGCAGGTAACTCAGGGTGGC,PBM binding z-score,[1],1.55
same,PBM binding z-score,[2],3.22
same,PBM binding z-score,[3],1.84
same,PBM binding z-score,[4],0.00146
same,PBM binding z-score,[5],2.31
same,PBM binding z-score,[6],2.25
same,PBM binding z-score,[7],-0.396
same,PBM binding z-score,[8],-0.808
CCTATTAGTTGACGATAAGGGCAACCGAAGCTCG,PBM binding z-score,[1],1.43
same,PBM binding z-score,[2],0.95
same,PBM binding z-score,[3],0.873
same,PBM binding z-score,[4],0.16
same,PBM binding z-score,[5],0.582
same,PBM binding z-score,[6],1.57
same,PBM binding z-score,[7],0.591
same,PBM binding z-score,[8],0.415
GCTAGCAGGCCATTTGGGTCACGCAATGACGGGC,PBM binding z-score,[1],2.27
same,PBM binding z-score,[2],1.79
same,PBM binding z-score,[3],1.75
same,PBM binding z-score,[4],-0.208
same,PBM binding z-score,[5],1.68
same,PBM binding z-score,[6],2.54
same,PBM binding z-score,[7],1.19
same,PBM binding z-score,[8],0.28
ATATGTAGGTTATCGGGTCATTCACTTTGCGCAT,PBM binding z-score,[1],3.14
same,PBM binding z-score,[2],3.43
same,PBM binding z-score,[3],2.55
same,PBM binding z-score,[4],1.88
same,PBM binding z-score,[5],3.56
same,PBM binding z-score,[6],3.39
same,PBM binding z-score,[7],2.94
same,PBM binding z-score,[8],3.12
CCTACTGGGCCAAAGGTCATTGCTTCCAATGCTC,PBM binding z-score,[1],4.58
same,PBM binding z-score,[2],5.56
same,PBM binding z-score,[3],4.3
same,PBM binding z-score,[4],1.36
same,PBM binding z-score,[5],5.91
same,PBM binding z-score,[6],3.37
same,PBM binding z-score,[7],0.719
same,PBM binding z-score,[8],2.42
AATACAGGGTCATCGTAGGCCAGAGTTCGCACAG,PBM binding z-score,[1],3.88
same,PBM binding z-score,[2],5.67
same,PBM binding z-score,[3],5.21
same,PBM binding z-score,[4],3.68
same,PBM binding z-score,[5],6.43
same,PBM binding z-score,[6],4.77
same,PBM binding z-score,[7],1.65
same,PBM binding z-score,[8],5.37
CGTCCAAGGTCAGCAGGTCAGTGCAAGCGACGTG,PBM binding z-score,[1],4.99
same,PBM binding z-score,[2],6.35
same,PBM binding z-score,[3],6.82
same,PBM binding z-score,[4],2.29
same,PBM binding z-score,[5],4.74
same,PBM binding z-score,[6],3.77
same,PBM binding z-score,[7],2.47
same,PBM binding z-score,[8],2.18
AGAATGAGGTTACCAAAGATCAGGGTAACGCTTG,PBM binding z-score,[1],1.37
same,PBM binding z-score,[2],2.15
same,PBM binding z-score,[3],1.95
same,PBM binding z-score,[4],1.3
same,PBM binding z-score,[5],3.07
same,PBM binding z-score,[6],3.1
same,PBM binding z-score,[7],1.43
same,PBM binding z-score,[8],0.478
CCTATTAGTTGACCATAAGGCCAACCGAAGCTCG,PBM binding z-score,[1],1.68
same,PBM binding z-score,[2],0.941
same,PBM binding z-score,[3],0.942
same,PBM binding z-score,[4],0.893
same,PBM binding z-score,[5],0.779
same,PBM binding z-score,[6],2
same,PBM binding z-score,[7],1.89
same,PBM binding z-score,[8],1.06
